# Experimental data reported in PubChem BioAssay (Tox21).
# Results filed as inconclusive are left out. Where a call stands in place of a potency, no number is given. Active and inactive are the calls of the source. Calls come from the whole dose curve; as a rule, active = well fitted cell-killing curve with a large enough effect in the repeat runs; inconclusive = weak or mixed curves, or effect the other way; inactive = flat fitted curve, though single readings scatter.
# Legend:
# [1] = cAMP Responsive Elements (CRE) small molecule antagonists, cell-based qHTS assay: qHTS cell viability counter screen (AID 2060913); note: nearly all actives have a fitted effect of over 40% in size
# Procedure, shortened: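 CRE-bla HEK293T cells (2,000/well, 18 h) given compound plus NKH477 0.25 uM final for 3 h at 37C; viability counter-screen by CellTiter-Glo luminescence in same wells after 30 min.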
# [2] = cAMP Responsive Elements (CRE) small molecule agonists, cell-based qHTS assay: qHTS cell viability counter screen (AID 2060914); note: nearly all actives have a fitted effect of over 50% in size
# Procedure, shortened: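 In the same wells as the reporter read, viability of CRE-bla HEK 293T cells was quantified by CellTiter-Glo luminescence after a 3 h compound exposure.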
# Potency is the fitted concentration of half-maximal effect.
SMILES,Potency [1],Potency [2]
ClC(Cl)Br,inactive,inactive
Cc1cccc2sc3nncn3c12,inactive,inactive
O=S(=O)(Cl)Cl,inactive,inactive
O=C1C(Cl)C(CCl)CN1c1cccc(C(F)(F)F)c1 (centres undefined),inactive,inactive
CC(C)OS(C)(=O)=O,inactive,inactive
CNC(=O)O/N=C(\C)SC,inactive,inactive
CC(C)C1(C)N=C(c2ncccc2C(=O)O)NC1=O (centres undefined),inactive,inactive
COP(=O)(OC)C(O)C(Cl)(Cl)Cl (centres undefined),inactive,inactive
C1CCC(NC2CCCCC2)CC1,inactive,inactive
O=P(OCC(Br)CBr)(OCC(Br)CBr)OCC(Br)CBr (centres undefined),inactive,inactive
O=P(O)(Oc1ccccc1)Oc1ccccc1,inactive,inactive
N#CC(Cl)(Cl)Cl,inactive,inactive
CC(=O)OC1(c2ccccc2)CCN(CCc2ccccc2)CC1,inactive,inactive
N#CNC#N,inactive,inactive
O=[N+]([O-])c1cccc2ccccc12,inactive,inactive
CCOP(=S)(Oc1ccc([N+](=O)[O-])cc1)c1ccccc1 (centres undefined),inactive,inactive
Cl[C@H]1OCCO[C@@H]1Cl,inactive,inactive
COC(=O)NC(=S)Nc1ccccc1NC(=S)NC(=O)OC,inactive,inactive
C=CCN(CC=C)C(=O)C(Cl)Cl,inactive,inactive

SMILES,Potency [1],Potency [2]
CCN(CC)C(=O)C(C)Oc1cccc2ccccc12 (centres undefined),inactive,inactive
CON(C)C(=O)Nc1ccc(Cl)cc1,inactive,inactive
O=[N+]([O-])c1cc([As](=O)(O)O)ccc1O,inactive,inactive
CN1CCC(N(Cc2ccccc2)c2ccccc2)CC1,inactive,inactive
O=C(NC(=O)c1c(F)cccc1F)Nc1ccc(Oc2ccc(C(F)(F)F)cc2Cl)cc1F,inactive,inactive
OCCCCO,inactive,inactive
BrCC(Br)c1ccccc1 (centres undefined),inactive,inactive
CC#Cc1cc(C)nc(Nc2ccccc2)n1,inactive,inactive
CC(C)C#N,inactive,inactive
COC(=O)c1ccccc1C(=O)OC,inactive,inactive
OCCOCCO,inactive,inactive
c1ccc(N2CCNCC2)cc1,inactive,inactive
CCCSC(=O)N(CCC)CCC,inactive,inactive
Clc1cccc(SC2CCNCC2)n1,inactive,inactive
COc1ccc(C(=O)c2c(C)n(CCN3CCOCC3)c3ccccc23)cc1,inactive,inactive
S=C1NCCN1,inactive,inactive
CN=C=O,inactive,inactive
CCCCCCCCC(=O)NCc1ccc(O)c(OC)c1,inactive,inactive
C=CCC1(C(C)CC)C(=O)NC(=O)NC1=O (centres undefined),inactive,inactive

SMILES,Potency [1],Potency [2]
Cn1c(N)nc2c3cccnc3ccc21,inactive,inactive
O=C(CBr)c1ccc(O)cc1,inactive,inactive
O=C=Nc1ccc(Cl)cc1,inactive,inactive
CCCOC(=O)Cc1ccc(OCC(=O)N(CC)CC)c(OC)c1,inactive,inactive
CC[C@H](C)[C@H]1O[C@]2(C=C[C@@H]1C)C[C@@H]1C[C@@H](C/C=C(\C)[C@@H](O[C@H]3C[C@H](OC)[C@@H](O[C@H]4C[C@H](OC)[C@@H](NC)[C@H](C)O4)[C@H](C)O3)[C@@H](C)/C=C/C=C3\CO[C@@H]4[C@H](O)C(C)=C[C@@H](C(=O)O1)[C@]34O)O2,15.4 µM (active),19.3 µM (active)
C=CC1(C)OC(=O)N(c2cc(Cl)cc(Cl)c2)C1=O (centres undefined),inactive,inactive
CS(=O)(=O)c1ccc(C(=O)C2C(=O)CCCC2=O)c(Cl)c1COCC(F)(F)F,inactive,inactive
C=CC=O,inactive,inactive
Clc1ccc(CO/N=C(\Cn2ccnc2)c2ccc(Cl)cc2Cl)c(Cl)c1,inactive,inactive
CCOP(=S)(OCC)Oc1cc(C)nc(C(C)C)n1,inactive,inactive
C1=CCC=C1,inactive,inactive
CCCCCc1cc(O)cc(O)c1,inactive,inactive
CCC[N+]1(C)CCCCC1,inactive,inactive
O=[N+]([O-])c1cccc2cccnc12,inactive,inactive
Cc1cccc(N)c1C,inactive,inactive
C[C@H]1CCC[C@H](O)CCCCCc2cc(O)cc(O)c2C(=O)O1,inactive,inactive
COP(=S)(OC)Oc1cc(Cl)c(Cl)cc1Cl,inactive,inactive
CNC(=O)O/N=C/C(C)(C)S(C)=O (centres undefined),inactive,inactive
CC(C)c1ccc(O)cc1,inactive,inactive
